Here are results for 26 compounds from PubChem BioAssay (NCI).

Several values for one entry are separate records, joined by “and”; a condition that tells them apart may be missing. Equal values may be shown once. Compounds without any hit were thinned out: in the full panel of roughly 83,000, 20% have a hit.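 Values shown are percent growth following 48 h exposure of cells in 96-well plates to a single concentration of compound; below 10 was considered active.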 Activity calls are given as the source filed them.

This experiment concerns MDA-MB-468 breast. Briefly: NCI-60 one-dose screen, 48 h (100 = growth as untreated, 0 = no growth, -100 = all killed). The note with it: 10 µM unless noted.
`Cc1ccc(S(=O)(=O)n2cc(C(=O)C(=O)N3CCOCC3)c3ccccc32)cc1`: the growth was 90.4% (inactive).
Take `COc1cccc(-c2nn(-c3ccccc3)cc2-c2ccnc(NCCNS(=O)(=O)c3ccccc3)c2)c1`: the growth is 14.5% (inactive).
For `Cc1cccc(Cc2cnc(NC(=O)c3ccc4nnsc4c3)s2)c1` the value was 94.8% (inactive); for `COc1ccc(-c2[nH]ncc2-c2cc3c(c(OC)c2)OCC(=O)N3)cc1`, -6.47% (active); for `O=C1CC2C=CCN2C=C1NC(=O)c1ccccc1` (stereo unspecified), 98.9% (inactive).
For `Cc1cc(C(C)(CC(C)C)c2ccc(O)c(C)c2)ccc1O` the value was 103% (inactive); for `O=C(Nc1cccc(-n2ccc3c(NC(=O)c4ccccc4)nccc32)c1)c1ccc(Cl)c(C(F)(F)F)c1`, -86.9% (active) and 85.1% (inactive); for `C=CCNCCN1C(=O)c2ccc3c4c(ccc(c24)C1=O)C(=O)N(CCNCC=C)C3=O`, -89.1% (active).
For `CC1(C)N=C(N)N=C(N)N1c1cccc(CN)c1` the value was 84.8% (inactive); for `Cc1ccc(C(=O)NN2C(=O)CSC2c2ccc(Cl)cc2)cn1` (stereo unspecified), 110% (inactive).
Consider `N#CC1(C#N)C(c2cccs2)NC(c2cccs2)C1(C#N)C#N` (stereo unspecified), for which the growth is 104% (inactive).
For the compound `COc1cc(Nc2ncccc2NC(=O)c2cn(Cc3cccc(Oc4ccccc4)c3)nn2)cc(OC)c1`, the growth was 65.9% (inactive).
With `COc1ccc(C(=O)N2NC(=O)/C(=C/c3cn(-c4ccccc4)nc3-c3ccccc3)N=C2c2ccccc2)cc1` the figure was 95.7% (inactive).
For `Fc1ccc2[nH]c3c(NCCCN4CCOCC4)ncnc3c2c1` the value was 73.2% (inactive); for `Cc1cn(-c2cccc(NC(=O)c3ccc(C)c(Nc4nccc(-c5cccnc5)n4)c3)c2)cn1`, -41.4% (active).
With `CCc1nc(C)cn1C(=O)OCc1nc2nc(Cl)nc(N3CCOCC3)c2[nH]1` the figure was -54.6% (active); with `O=C(CCc1nnc2sc(Cc3ccccc3Cl)nn12)c1nc2ccccc2[nH]1`, 84.5% (inactive); with `O=C1Nc2ccc(Cl)cc2/C1=C\c1c(-c2ccc(Cl)cc2)nc2sc(C3CC3)nn12`, 66.4% (inactive).
For `Nc1c(-c2nc3ccc(Br)cc3c(=O)[nH]2)nnn1-c1ccccc1`, the growth is 65.6% (inactive).
Take `O=C(Nc1ncc(Cc2cccc(C(F)(F)F)c2)s1)C1COc2ccccc2O1` (stereo unspecified): the growth is 77.4% (inactive).
With `Cc1nc2ccccc2c(/C=C/c2ccc(Cl)cc2)c1C(=O)/C=C/c1ccc(C(F)(F)F)cc1` the figure was -65.8% (active).
Consider `COc1cc2ncnc(-n3ncc4cc(NC(=O)Nc5ccc(Cl)c(Cl)c5)ccc43)c2cc1OC`, for which the growth was -70.5% (active).
`CC[C@]12C=CCN3CC[C@@]4(c5ccc(OC)cc5N(C)[C@H]4[C@@](O)(C(=O)OC)[C@@H]1OC(=O)CCC[P+](c1ccccc1)(c1ccccc1)c1ccccc1)[C@@H]32`: the growth was -75.6% (active).
With `Nc1nc2c(c3ncccc13)C(c1cccc(Br)c1)Cc1ncccc1-2` (stereo unspecified) the figure was 13.7% (inactive).
With `C=C(C)[C@@H]1CC[C@]2(CNCCO)CC[C@]3(C)[C@H](CC[C@@H]4[C@@]5(C)CCC(N)[C@@](C)(CO)[C@@H]5CC[C@]43C)[C@@H]12` (stereo partly specified) the figure was -86.8% (active).
Turning to `CSc1nc2ccc(C)cc2cc1/C=N/O`, the growth was 101% (inactive).
